Source: PubChem BioAssay
HDAC3 inh = HDAC3 deacetylase inhibitors, primary screen, biochemical, fluorescence, cell-free homogeneous; Histone deacetylase 3 (Homo sapiens), O15379; inhibition, % at 8.3 µM; 0.15% of 320,000 active; recombinant HDAC3, fluorogenic peptide/trypsin coupled; in the data active = inhibition above about 26%, passing the limit was not always enough; inconclusive = no clear call, values can overlap the other calls
IDE act = human IDE activators in live cells, primary screen, fluorescence polarization, HEK cells, FAbeta-B substrate. Insulin-degrading enzyme (Homo sapiens), P14735. FAbeta-B cleavage; 0% vehicle, 100% cell-free pure enzyme wells. activation, % at 5.96 µM. 0.073% of 340,000 active. AID 493087, 2011;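 active = activation above the mean of all tested compounds plus 3 SD, set per screening campaign, cut at about 17% in these data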
IDE cell inh = human IDE inhibitors in live cells, primary screen, fluorescence polarization, HEK cells, FAbetaB substrate; FAbetaB cleavage; inhibition, % at 5.59 µM; 0.41% of 320,000 active; Insulin-degrading enzyme (Homo sapiens), P14735; AID 434962, 2010;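 active = percent inhibition above the average of all tested compounds plus 3 SD, set per screening campaign, cut at about 16% in these data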;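 note: IDE supplied by intact live HEK cells; FP after avidin binding of uncleaved biotin substrate so inhibition keeps polarization high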
Mot1-301 SUMO = yeast Mot1-301 growth rescue at high temperature, primary screen, SUMOylation pathway inhibitor project, S. cerevisiae, ATP luminescence, 38.5C | S. cerevisiae Mot1-301 growth rescue; percent above DMSO median, 100 means doubled | growth rescue, % at 18.8 µM | 1% of 320,000 active;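 active = every valid replicate shows activation above 250% relative to neutral control wells; inactive = the rest, any valid replicate at or below 250%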
LANA-H2A inh = blockers of LANA interaction with H2A/H2B – biochemical, FP readout, HTS, primary screen. inhibition, % (no concentration beside the values). AID 2629, 2010. 0.6% of 320,000 active. Protein LANA1 (Human herpesvirus 8 type P (isolate GK18)), Q9QR71. cell-free LANA-H2A/H2B peptide, fluorescence polarization; in the data active = inhibition mostly above about 10%, no sharp cut-off; inactive = mostly below about 6.7%
Numbers stand for hits; 0 = inactive; ? = inconclusive; - = not tested or not shown; + = active, no number. Sampled rows, rich in hits. Any-hit rate of the full collection: about 2.1%.

SMILES	HDAC3 inh	IDE act	IDE cell inh	Mot1-301 SUMO	LANA-H2A inh
O=C(COC(=O)CN1C(=O)COc2ccccc21)NC1CCCCC1	0	0	0	0	0
Nc1ccc2c3c(cccc13)C(=O)N(c1ccccc1)C2=O	-	0	-	-	-
CCOC(=O)c1cc(OC(=O)c2ccccc2Br)n(-c2ccccc2)n1	0	0	0	0	17.3
CCOc1ccc(NC(=O)C2CCCN(c3c(CC)c(C)nc4ncnn34)C2)cc1 (stereo not given)	0	0	0	0	0
O=C(Cc1ccccc1)NNC1CC(=O)N(c2ccc(Cl)cc2)C1=O (stereo not given)	0	0	0	0	0
CSc1ccc(/C=C2\C(=N)N3N=C(CC(=O)N4CCOCC4)SC3=NC2=O)cc1	0	0	0	0	0
CN(C)S(=O)(=O)c1ccc(N2CCCC2)c(C(=O)Nc2ccc(C(N)=O)cc2)c1	0	0	0	261	0
COc1cc(NC(=S)NC(=O)c2cccs2)ccc1NC(=O)C(C)C	0	0	0	0	37
O=C(CNC(=O)C1CCCCC1)OCn1nnc2ccccc2c1=O	0	0	0	0	15
CC12CCC(=O)N1C(C(=O)Nc1cccc3ccccc13)CS2 (stereo not given)	0	0	0	0	0
COc1ccc(CCNC(=S)N2CCN(S(=O)(=O)c3cccc(F)c3)CC2)cc1	0	0	0	351	0
Cc1ccc(S(=O)(=O)Oc2ccc(/C=C(/NC(=O)c3ccccc3)C(=O)O)cc2)cc1	0	0	0	699.6	0
O=S(=O)(c1ccccc1OC(F)(F)F)N1CCN(c2ccnc3cc(Cl)ccc23)CC1	0	0	0	0	0
COC(=O)c1cccc(N(C(=O)c2cnccn2)C(C(=O)NCc2ccccc2)c2ccco2)c1 (stereo not given)	0	0	0	322	0
Cc1ccc(N(CC(=O)O)C2SC(=O)NC2=O)cc1 (stereo not given)	0	0	0	0	0
COCC(C)NC(=O)c1ccc(CN2CCc3ccccc3C2)cc1 (stereo not given)	0	0	0	0	30.7
CN(C)c1cccc(C(=O)N(C)C2CCCN(Cc3ccccc3F)C2)c1 (stereo not given)	0	0	0	0	0
COc1ccccc1NC(=S)NC(NC(=O)c1ccco1)C(Cl)(Cl)Cl (stereo not given)	0	0	0	0	0
C/C(=N\Nc1ccc(F)cc1F)c1ccc(N2CCOCC2)cc1	?	0	0	279	0
CC1(OC(=O)CCc2ccccc2)C(=O)C=C2C=C(c3ccc(C#N)cc3)N(c3ccccc3)C=C2C1=O (stereo not given)	0	0	0	0	0
CNC(=S)Nc1cccc(-c2cnc3ccccc3n2)c1	0	0	0	0	0
COC(=O)[C@@]1(Cc2ccc(F)cc2)[C@H]2c3cc(C(=O)N4CCCC4)n(CCc4ccccn4)c3C[C@H]2CN1C(=O)c1ccccc1	0	-	0	0	18
CCc1ccc([C@@H]2CC=C(C(=O)O)[C@H](c3ccc(Br)cc3)N2S(=O)(=O)c2ccc(C)cc2)cc1	0	0	0	300	0
CCCCCCCn1c(=N)n(CC(=O)c2ccco2)c2ccccc21	0	0	0	514	0
CCOC(=O)Cn1c(C(F)(F)F)nc2nc(Cl)c(Cl)nc21	-	0	-	-	-
SMILES	HDAC3 inh	IDE act	IDE cell inh	Mot1-301 SUMO	LANA-H2A inh
Cc1ccc(S(=O)(=O)N2[C@@H](c3ccc(Cl)cc3)C(C(=O)O)=C[C@H]2C(C)(C)C)cc1	0	0	0	0	+
O=C(Oc1ccc(F)cc1)c1cccnc1	0	0	0	0	0
C=CCN(C(=O)CSC1=NC(=O)CN1C(C)=O)c1nc(C)c(-c2ccccc2)s1	68	0	0	0	0
CCOC(=O)C1=NNC(C(=O)OCC)C1C(=O)OCC (stereo not given)	-	0	-	-	-
CCCCOc1ccc(N2CC(C(=O)NCCc3ccc(OC)c(OC)c3)CC2=O)cc1 (stereo not given)	0	0	0	908.6	0
CCC(=O)c1ccc(OCc2ccc(C(=O)OC)cc2)cc1	0	0	0	0	14.3
CCN(C[C@H]1N[C@@](CC)(C(=O)OC)[C@H]2C(=O)N(C)C(=O)[C@@H]12)C(=O)NC(C)C	-	0	0	-	-
CC1(C)CC(=O)C(C=Nc2ccc3c(c2)OCO3)=C(O)C1	0	0	0	0	0
CCOC(=O)CS(=O)(=O)c1ccccc1	0	0	0	-	0
Cn1ccsc1=NC(=O)c1ccccc1OC(F)F	0	0	0	0	0
